Assay results published in the supplement of paper PMC6555819.

Tests used:
Assay in all cases: PBM binding z-score (relative to random genomic background probes); higher = stronger binding; sequences stand for … in GC…GCGATTGACAGCGTAGAATGAAGG
[1] = tested on: FXR:RXRa (NR concentration 270 nM, RXRa partner concentration 90 nM)
Method in brief: (§1)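 The probes on custom Agilent 4×180K protein-binding microarrays were double-stranded, with 34-nt variable regions bearing direct-repeat seeds, single-nucleotide variants, half-site ablations and random human genomic background sequences. Incubation lasted 1 h with ligand-free nuclear receptor dimers in PBS pH 7.4, 2% milk, 0.02% Triton X-100, 1 mM DTT, 0.2 mg/mL BSA and 0.4 mg/ml salmon testes DNA. Antibodies against each partner (one per run) detected bound dimers, and fluorescence scans were regression-normalized. Binding z-scores take the random background probes as reference.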

[2] = tested on: LXRa:RXRa (NR concentration 270 nM, RXRa partner concentration 90 nM)
Method in brief: as §1

[3] = tested on: LXRa homodimer (NR concentration 270 nM)
Method in brief: as §1

[4] = tested on: LXRb:RXRa (NR concentration 270 nM, RXRa partner concentration 90 nM)
Method in brief: as §1

[5] = tested on: LXRb homodimer (NR concentration 270 nM)
Method in brief: as §1

[6] = tested on: PPARa:RXRa (NR concentration 270 nM, RXRa partner concentration 90 nM)
Method in brief: as §1

[7] = tested on: PPARg:RXRa (NR concentration 180 nM, RXRa partner concentration 90 nM)
Method in brief: as §1

[8] = tested on: PPARg:RXRa 270nM:90nM, anti-RXR (NR concentration 270 nM, RXRa partner concentration 90 nM)
Method in brief: as §1

[9] = tested on: PPARg:RXRa 30nM:10nM, anti-RXR (NR concentration 30 nM, RXRa partner concentration 10 nM)
Method in brief: as §1

[10] = tested on: PPARg:RXRa 90nM:30nM, anti-RXR (NR concentration 90 nM, RXRa partner concentration 30 nM)
Method in brief: as §1

[11] = tested on: PPARg:RXRa DBDmut IVT, anti-RXR (DBD mutation: RXRa K156A/R161A, NR concentration 270 nM, RXRa partner concentration 90 nM)
Method in brief: as §1

[12] = tested on: PPARg:RXRa IVT, anti-PPARg (NR concentration 270 nM, RXRa partner concentration 90 nM)
Method in brief: as §1

[13] = tested on: PPARg DBDmut:RXRa IVT, anti-PPARg (DBD mutation: PPARg1 K132A/R137A, NR concentration 270 nM, RXRa partner concentration 90 nM)
Method in brief: as §1

[14] = tested on: PPARg DBDmut IVT, anti-PPARg (DBD mutation: PPARg1 K132A/R137A, NR concentration 270 nM)
Method in brief: as §1

[15] = tested on: PPARg homodimer (NR concentration 180 nM)
Method in brief: as §1

[16] = tested on: PXR:RXRa (NR concentration 270 nM, RXRa partner concentration 90 nM)
Method in brief: as §1

[17] = tested on: PXR homodimer (NR concentration 270 nM)
Method in brief: as §1

[18] = tested on: RARa:RXR (NR concentration 270 nM, RXRa partner concentration 90 nM)
Method in brief: as §1

[19] = tested on: RARa homodimer (NR concentration 270 nM)
Method in brief: as §1

[20] = tested on: RARb:RXRa (NR concentration 270 nM, RXRa partner concentration 90 nM)
Method in brief: as §1

Sequence	PBM binding z-score [1]	PBM binding z-score [2]	PBM binding z-score [3]	PBM binding z-score [4]	PBM binding z-score [5]	PBM binding z-score [6]	PBM binding z-score [7]	PBM binding z-score [8]	PBM binding z-score [9]	PBM binding z-score [10]	PBM binding z-score [11]	PBM binding z-score [12]	PBM binding z-score [13]	PBM binding z-score [14]	PBM binding z-score [15]	PBM binding z-score [16]	PBM binding z-score [17]	PBM binding z-score [18]	PBM binding z-score [19]	PBM binding z-score [20]
GCTAGTTGGTCAGCAAAAGGTCACACACCGGTCG	3.17	4.15	4.08	3.94	0.516	4.17	2.48	4.05	1.79	3.39	0.999	2.88	-0.1	-0.835	4.56	5.02	1.32	5.74	2.26	4.37
CGAACTAGGTCATTGACAGGATAGTGAATAGTAA	4.3	2.82	0.355	2.01	-0.145	4.83	7.71	6.36	3.54	5.85	7.87	8.1	4.08	2.22	1.94	1.25	0.363	1.88	0.385	3.59
TCTTGTTGATCAACAGGAGGTTAAGAAAGATCGA	-0.388	1.08	0.0425	0.962	-0.0113	1.21	-0.165	1.01	2.18	2.1	0.718	0.445	1.15	0.996	-0.401	0.703	-0.344	0.688	-0.505	0.432
CCTCCAAGGTCAGAGAGGTCAGTGAATGCCGAGT	5.62	5.09	2.77	4.43	0.381	4.71	3.2	4.06	1	2.54	2.56	2.91	-0.128	-1.11	3.5	5.94	10.8	4.82	0.862	5.18
AATACAGGGTCGTCGTAGGCCAGAGTACGCACAG	2.12	1.97	0.0247	1.42	0.00201	2.91	1.93	1.36	0.194	0.808	-0.0628	0.91	0.684	0.302	0.517	1.7	0.241	2.19	0.296	1.72
TCTATTAGTTCATTAGGGCAACCGAAACAGCGGA	1.12	1.73	1.56	1.29	1.34	2.47	1.21	2.92	3.81	3.34	2.92	2.95	1.5	1.13	1.3	1.75	1.7	1.2	1.45	2.64
CAAACTAGGTCACGAAATGTCAAAGTCGAATGAC	4.45	5.4	1.06	3.49	0.702	5.42	9.32	7.56	6.2	7.61	8.65	9.32	6.88	5.58	3.3	2.74	0.475	3.64	1.83	4.39
GCTGTTAGGTCAACTGATGGTCAGCTAAAGCTCG	4.8	3.67	0.551	2.5	1.02	3.78	2	2.74	0.501	1.61	4.04	2.94	0.716	0.227	3.51	2.32	-0.291	3.69	0.121	4.4
CAAACTAGGTAAAGAGGTCAAAGTCCGCTTCCCG	4.77	5.01	4.55	4.65	1.08	5.7	6.6	6.92	5.17	7.2	6.78	6.91	3.48	1.44	5.18	5.5	2.02	6.1	1.43	3.95
AGTCAAAGTTCATCTAGGCAACGTAAGATATGCT	6.17	6.15	4.67	3.78	1.77	4.92	6.47	6.11	3.4	5.44	0.192	3.08	1.23	0.857	2.59	5.11	4.94	3.62	0.925	5.1
TGTCAAAGTTCAAAGGTATCGTAAGTATCCACAC	6.52	6.21	4.75	3.88	1.73	5.28	7.79	7.23	4.93	6.44	-0.2	3.95	0.81	1.08	2.53	5.14	4.92	4.95	1.12	4.91
AGAATGAGGGCAATGAGTTGATAGCACGGGTGGC	0.728	0.505	-0.515	-0.0914	-0.286	1.91	1.79	1.42	0.0297	0.697	4.59	3.33	0.634	0.0242	0.0668	1.89	5.25	0.357	0.124	2.04
CGTCCAAGGTCAATGCTAGGTCAGAGAAAGCATT	6.97	5.95	2.67	4.32	0.8	5.25	4.39	4.86	1.59	3.76	3.57	3.92	0.456	-0.0823	4.96	4.85	1.92	5.99	1.27	5.25
ATACCAACGTGATCGTGAGGTCGTTGATACTAAC	0.885	0.498	0.494	0.84	-0.123	0.65	0.385	-0.0479	-0.202	-0.163	-0.625	0.0964	0.725	0.527	0.699	1.67	0.835	1.23	-0.137	0.259
